# Measurements: ChEMBL document CHEMBL4513216, “Probing the Open Global Health Chemical Diversity Library for Multistage-Active Starting Points for Next-Generation Antimalarials” (ACS Infect Dis, 2020)
# Among all 68,000 compounds or so, about 2,700 (4%) showed an effect of 50% or more. This is one part of a sample in which strong results are shown more often than they occur.
# Tested on: Plasmodium berghei
# Assay: Screen against P. berghei liver stage (PbLuc), transformed with Luciferase, at 2uM
# Format: functional, HepG2
# Conditions: tested at 2 uM
row,Structure (SMILES),INHIBITION [%]
1,COCc1nc(C2CC2)nn1-c1ccccc1Cl,72.05
2,CCNC(c1ccc(Cl)cc1)c1cccnc1 (stereo not given),8.37
3,CC(C)Cc1nc(CN2CCOC(Cn3cncn3)C2)no1 (stereo not given),40.17
4,COc1ccc2c(c1)CCCN(C(C)C(=O)NC(C)C)C2 (stereo not given),47.68
5,CCN1CCC(CNC(=O)C(c2ccccc2F)N(C)C)(N(C)C)CC1 (stereo not given),46.58
6,Cc1nc(CN2CCc3cc(C(=O)O)c(N(C)C)nc3CC2)cs1,63.04
7,CCn1cc(S(=O)(=O)NC2CCCN(CCCc3ccccc3)C2)cn1 (stereo not given),7.21
8,COc1cccc(CC(=O)N2CCc3ncnc(NCCO)c3CC2)c1,52.98
9,Cc1cnc(N2CC3(CCN(Cc4cccnc4)C3)C2)nc1,9.53
10,Cc1nc(C)n(CC2CN(CCc3ccncc3)CCO2)n1 (stereo not given),70.27
11,Cc1ccc2cc(C3(O)CCN(C(=O)CN4CCCC4)CC3)ccc2n1,8.65
12,CN1[C@@H]2CC[C@H]1CN(C(=O)CCc1csc(N)n1)CC2,41.86
13,COCCc1noc(CN2CCCc3cccc(OC)c32)n1,-61.35
14,Cc1cnc(CN(Cc2ccc(C#N)cc2F)C2CCN(C)C2)o1 (stereo not given),60.84
15,Cn1cc(CN2CCc3ccc(=O)n(CC4CC4)c3CC2)cn1,23.68
16,c1ncn(CC2CN(Cc3nc(C4CC4)no3)CCO2)n1 (stereo not given),60.64
17,CCC(C)N(Cc1ccncc1)C(=O)CCC(=O)OC (stereo not given),-28.11
18,CC(C)(C)c1cnc(CN2CCCC2Cn2cccn2)o1 (stereo not given),-50.72
19,Cc1cnn(CC2CN(c3ccc(C#N)cn3)CCO2)c1 (stereo not given),-11.2
20,Clc1ccc(-c2nnc([C@H]3CCN(C4CCCCC4)C3)o2)cc1,-57.27
21,CSCC(C)NS(=O)(=O)c1ccc(C)c(N(C)C)c1 (stereo not given),-1.57
22,NCc1cn(CC2CCCN(C(=O)NCc3ccc(Cl)cc3)C2)nn1 (stereo not given),62.51
23,Cc1cc(NC(=O)C(C)Nc2cccc(COCc3ccco3)c2)on1 (stereo not given),55.52
24,CSc1ccc(CN(C)Cc2noc(C(C)(C)C)n2)cc1,21.28
25,CN1C(=O)C(C)(C)COc2cc(NS(=O)(=O)Cc3ccccc3)ccc21,-18.38
26,CC(C)(NCCOc1ccc(CC#N)cc1)c1nccs1,56.89
27,Cc1csc(NC(=O)CN(C)CC2CCCN2c2cccnn2)n1 (stereo not given),9.17

row,Structure (SMILES),INHIBITION [%]
1,CN(Cc1ccsc1)C(=O)CN1CCOC(Cn2cccn2)C1 (stereo not given),62.46
2,COCCn1cc(NC(=O)NCC(c2cccc(F)c2)N(C)C)cn1 (stereo not given),45.57
3,Cc1nc(N)ncc1C(=O)N1CCCC1(C)C(=O)N(C)C (stereo not given),50.17
4,Cc1cc(N2CCCC2)c(C#N)c(C)n1,-27.68
5,O=C1CC(c2ccc(C(=O)O)cc2)c2ncn(-c3cccc(Cl)c3)c2N1 (stereo not given),53.61
6,N#Cc1nc(COc2ccc3c(c2)OCO3)oc1N1CCCC1,-9.89
7,Cn1nc2c(cc1=O)CN(Cc1nc(-c3ccco3)no1)CC2,-0.05
8,c1coc(CN2CCCC3(COCCN(Cc4c[nH]nn4)C3)C2)c1 (stereo not given),-10.66
9,COCCN(Cc1ccc(C)o1)C(=O)Nc1nnc(C(F)F)s1,-44.8
10,COCCNc1ccccc1CNC(=O)C1CCCOC1 (stereo not given),-4.26
11,CCOCC1CN(Cc2cnn(C)c2)Cc2c1cnn2CC (stereo not given),-8.04
12,O=C1NCCN2CCN(C(=O)NCCc3ccccc3)CC12 (stereo not given),33.48
13,CCc1nc(C2CCCN(C(=O)c3ccc(Cl)cc3)C2)no1 (stereo not given),9.82
14,COCCOCC(=O)N1C[C@@H]2CC[C@H]1CN(C1Cc3ccccc3C1)C2,61.82
15,Cc1cc(F)ccc1NC(=O)Cn1cc(C(=O)O)ccc1=O,55.39
16,CC(C)c1noc(CS(=O)(=O)CC(=O)NCCOc2ccccc2)n1,-38.35
17,CC(c1cn2ncsc2n1)n1cc2[nH]cccc-2c1=O (stereo not given),30.09
18,Cc1n[nH]c(C)c1CCC(=O)NCC1COc2ccccc2C1 (stereo not given),11.19
19,Cn1ccnc1CN1CCC2(CC1)CC(Oc1cccnc1)C2,24.83
20,Cc1ccc(NC(=O)CNC(C)CN2CCOCC2)c(F)c1 (stereo not given),21.24
21,Cc1noc(C2CCN(C(C)c3nc(C(C)(C)C)no3)CC2)n1 (stereo not given),11.42
22,Cn1ccnc1CN1CCN(CC(O)c2ccc(F)cc2)CC1 (stereo not given),-10.66
23,Cc1cc(CN2C[C@@H]3COC[C@]3(COCC(=O)N(C)C)C2)no1,64.37
24,COc1cccc2c1OCC(C(=O)N(C)CCCc1cnn(C)c1)C2 (stereo not given),27.75
25,CSCCCNc1ncnc2cccc(F)c12,28.79
26,CCc1nc(-c2ccc(NC(=O)N3CCCC3)cc2)no1,-75.24
27,O=C(CC1CC1)N1CCc2ncc(Cn3cncn3)n2CC1,31.73

row,Structure (SMILES),INHIBITION [%]
1,O=C(NCc1nnc2n1CCC2)c1cn(-c2ccccc2Br)nn1,-17.44
2,COCCCN1CC2(CCC1=O)CCN(Cc1cc(C(C)C)no1)CC2,50.86
3,N#Cc1ccc(N2CCCN(CC(=O)N3CCOCC3)CC2)cc1,-45.9
4,CCSC1(CNc2ncc(Br)cn2)CCOCC1,13.53
5,CCOc1cccc(CCNC(=O)Cc2ccn[nH]2)n1,14.82
6,O=C(NCc1n[nH]c2c1CCCCC2)c1cnn2c1CCCC2,-23.38
7,CCOCc1nn(CC2CC2)c2c1CN(Cc1cccs1)CC2,34.93
8,Cc1cccc(=O)n1CCC(=O)N1CC[C@](C)(O)[C@H](C)C1,-4.52
9,CCN(CC)C1CCN(C(=O)c2cc(-n3cccn3)ccc2Cl)CC1,-16.01
10,O=C(c1cc(=O)c(OCc2ccccc2F)co1)N1CCSCC1,36.6
11,CC(C)[C@@H]1CN(C(=O)CCc2ccc(F)cc2)C[C@H]1C(=O)O,18.63
12,CC(C(=O)Nc1ccnn1C(C)C)N1CCc2nn(C)c(=O)cc2C1 (stereo not given),-15.38
13,COC(=O)c1cnc(/C=C/c2ccc(C(=O)O)cc2)s1,23.45
14,CCOc1ccc(CN2C(=O)CC3(CCCC3)C2=O)nc1,-32.8
15,CN1CCC2(CC1)CN(Cc1ccc(C3CCCCO3)o1)CCCN2C (stereo not given),-83.94
16,COCCCNC(=O)c1cc(-c2cnc(N(C)C)nc2)cn1CC1CC1,58.6
17,CCC(C)NC(=O)c1cc(S(N)(=O)=O)c(Br)s1 (stereo not given),-70.18
18,O=C(NCC(=O)N1CCCC(n2cncn2)C1)OCc1ccccc1 (stereo not given),21.64
19,CN(C(=O)CCc1ccncc1)C1CCCN(CCc2ccccc2)C1 (stereo not given),42.17
20,COc1ccc(C(=O)NC(CC(=O)O)c2cccs2)c(OC)c1 (stereo not given),7.01
21,N#Cc1c(Cl)nsc1NCc1cccnc1OCC(F)(F)F,5.94
22,COc1cc(F)c(-n2cnc(CCNC(C)=O)c2)cc1F,60.13
23,O=C(O)c1nnn(Cc2cccc(C(F)(F)F)c2)c1-c1cccnc1,39.9
24,CN(Cc1ccncc1)C1COC2(CCN(Cc3ccco3)CC2)C1 (stereo not given),45.36
25,Cc1nc(C)n(CCC(=O)N2CCc3ncc(Cl)cc3C2)n1,40.31
26,COCCOc1ncccc1C(=O)N1CCCCC1c1nccs1 (stereo not given),-10.05
27,Cn1c(C2CC2)nc2c1CCN(CCOc1cccc(F)c1)C2,-9.49

row,Structure (SMILES),INHIBITION [%]
1,Cc1ccc(-c2noc(CN3CCC(N4CCNC4=O)CC3)n2)cc1,9.17
2,O=C(CN1CCc2cncnc2C1)N1CCc2sccc2C1,-27.59
3,CCNC(c1cccnc1)c1ccc(F)cc1F (stereo not given),53.98
4,COC(=O)N1CCC(Oc2ccc(C(=O)NCCN(C)C)cc2Cl)CC1,30.62
5,F[C@@H]1CN(Cc2cccnc2)C[C@@H]1OCc1nc2ccccc2[nH]1,20.41
6,COc1ccc2c(=O)ccn(CC(=O)O)c2c1,16.54
7,Cc1cc(C(F)(F)F)nc(CCNC(C)Cn2ccnc2)n1 (stereo not given),-15.14
8,Cc1cnn(CCNCc2c(C(C)C)nn(C)c2Cl)c1,31.81
9,CCN1CC2(CC1=O)CN(C(C)=O)CCN(C(=O)NC)C2 (stereo not given),-17.59
10,Cn1cc(CN2CCOC(c3nccnc3-c3cccc(F)c3)C2)cn1 (stereo not given),11.74
11,Cc1cc(C(=O)N2C[C@@H]3C(CN(C)CCCn4cccn4)[C@@H]3C2)c(C)o1 (stereo not given in full),-6.53
12,Cc1ccc([C@]2(O)CC[C@H]3CN(Cc4cc(C)c(O)c(C)c4)C[C@H]32)nc1,13.65
13,CC(CO)Nc1ccc(-c2nc(Cc3ccc(F)cc3)no2)cn1 (stereo not given),57.75
14,CC(C)c1csc(NC(=O)NC2CCCN(c3cnn(C)c3)C2)n1 (stereo not given),-20.08
15,Cc1ccc(N2CCC3(CCN(Cc4csc(C)n4)CC3)CC2)nn1,18.91
16,CN1CCCC[C@@H]2[C@H]1[C@@H](c1ccccc1)CCN2S(=O)(=O)N1CCCC1,49.9
17,O=C(c1ccc2c(c1)[nH]c(=O)n2C1CCC(O)CC1)N1CCOCC1 (stereo not given),42.8
18,CC(C)Cc1cc(NC(=O)c2ccccc2)n(C)n1,49.9
19,O=C(CCn1ccc2cc(Br)ccc21)NCc1ccc(C(=O)O)cc1,-4.69
20,CCN(Cc1nnsc1Cl)C(C)c1ccc(C#N)cc1 (stereo not given),56.49
21,Cc1ccc2cc(C3(O)CCN(C)CC3)ccc2n1,8.88
22,Cn1c(=O)[nH]c(=O)c2c1nc1n2CC(c2ccc(Cl)cc2)O1 (stereo not given),13.01
23,CC(C)c1nn(C)c(Cl)c1CNC1CCOc2ccccc21 (stereo not given),-14.17
24,CN(C)C[C@@H]1CN(C(=O)c2cc(-c3ccccc3)n[nH]2)C[C@@H]1CO,-40.44
